{
  "source": "PubChem BioAssay AID2291",
  "about": "(The Scripps Research Institute Molecular Screening Center, 2010)",
  "note": "Among all 16,000 compounds or so, about 75 (0.5%) were called active. This excerpt belongs to a sample that is enriched for actives. A number with no mark means an inactive call. No stated cut-off is given here; in the data, active means inhibition above about 30%; inactive means the rest.",
  "data": [
    {"biological_target": "Protein phosphatase methylesterase 1 (Homo sapiens) (UniProt Q9Y570)", "sequence (Q9Y570 whole entry, looked up)": "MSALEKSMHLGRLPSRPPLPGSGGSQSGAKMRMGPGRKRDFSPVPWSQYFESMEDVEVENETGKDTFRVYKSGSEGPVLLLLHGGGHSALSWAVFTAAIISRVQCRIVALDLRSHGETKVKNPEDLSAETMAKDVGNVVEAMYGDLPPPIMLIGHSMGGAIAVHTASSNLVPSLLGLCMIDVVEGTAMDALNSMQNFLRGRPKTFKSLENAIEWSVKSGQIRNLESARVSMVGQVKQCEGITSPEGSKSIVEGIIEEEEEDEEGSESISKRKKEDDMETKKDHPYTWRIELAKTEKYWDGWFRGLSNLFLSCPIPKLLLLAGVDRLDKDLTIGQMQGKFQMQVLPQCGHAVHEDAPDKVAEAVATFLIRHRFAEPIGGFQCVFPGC", "experiment": "inhibitors of human PME-1 in Maybridge library (AID 2291)", "settings": "recombinant PME-1, FP-Rh probe fluorescence polarization; at 9 µM; stronger effect = higher value", "values": [
      {"compound": "CC1CN=C(N(Cc2cccnc2)C(=O)Nc2ccc(Cl)c(Cl)c2)S1", "note": "(configuration not stated)", "inhibition": "-62.8%"},
      {"compound": "Cn1c(S(=O)(=O)O)nc2ccccc21", "inhibition": "3.94%"},
      {"compound": "NC(CC(=O)O)c1ccccc1", "note": "(configuration not stated)", "inhibition": "6.22%"},
      {"compound": "Cc1cc2nc(C)c(C)nc2cc1C", "inhibition": "-1.82%"},
      {"compound": "O=c1[nH]c2ccccc2c(=O)n1CCSc1ccc(Cl)cc1", "inhibition": "-0.818%"},
      {"compound": "CC1(NC(=O)OCc2ccccc2)CC1NC(=O)OCc1ccccc1", "note": "(configuration not stated)", "inhibition": "-1.61%"},
      {"compound": "COc1cc(NC(=O)COc2cc(Cl)c(Cl)cc2Cl)cc(OC)c1OC", "inhibition": "-4.1%"},
      {"compound": "CC1(C)C=Cc2cc(-c3noc(-c4ccccc4)n3)ccc2O1", "inhibition": "-23.5%"},
      {"compound": "OC(CN1CCN(c2ccc(C(F)(F)F)cn2)CC1)c1ccc2c(c1)OCCO2", "note": "(configuration not stated)", "inhibition": "-3.57%"},
      {"compound": "O=C1c2ccc3c4c(ccc(c24)C(=O)N1c1ccccc1)C(=O)N(c1ccccc1)C3=O", "inhibition": "5.87%"},
      {"compound": "CCOc1cc(-c2cccs2)nc(N)n1", "inhibition": "0.0895%"},
      {"compound": "COc1ccc(NC(=O)C2CC(C)=C(C)CC2C(=O)O)c(N2CCOCC2)n1", "note": "(configuration not stated)", "inhibition": "1.52%"},
      {"compound": "Cc1nc2cc3c(cc2s1)OCO3", "inhibition": "-0.92%"},
      {"compound": "Cc1nc(-c2nnc(SCC(=O)c3ccc(F)cc3)n2C)cs1", "inhibition": "3.93%"},
      {"compound": "Cc1c(-c2cnc(NC(=O)c3ccccc3)s2)sc2ccc(Cl)cc12", "inhibition": "-9.03%"},
      {"compound": "CS/C(N)=N/N=C/c1cccs1", "inhibition": "1.26%"},
      {"compound": "Cc1ccc2oc(=O)n(CC/C(N)=N/OC(=O)c3ccc(C(F)(F)F)nc3C)c2c1", "inhibition": "4.33%"},
      {"compound": "CS(=O)(=NC(=O)c1cc2ccccc2o1)c1ccc(Cl)cc1", "note": "(configuration not stated)", "inhibition": "4.96%"},
      {"compound": "O=C(Nn1cnnc1)c1cccs1", "inhibition": "5.13%"},
      {"compound": "CCOC(=O)c1ccc2nc(C(F)(F)F)cc(N3CCN(Cc4ccccc4)CC3)c2c1", "inhibition": "-1.13%"},
      {"compound": "CCOC(=O)c1c(N/N=C\\c2ccccc2O)n[nH]c1C", "inhibition": "7.03%"},
      {"compound": "Cc1c(NC(=O)c2cccnc2)c(=O)n(-c2ccccc2)n1C", "inhibition": "2.93%"},
      {"compound": "CC1=NOC(=O)/C1=C\\c1ccccc1", "inhibition": "3.58%"},
      {"compound": "Cn1c(=O)c(/C(N)=N/OC(=O)c2ccccc2Cl)cn(-c2ccccc2)c1=O", "inhibition": "-0.69%"},
      {"compound": "O=C(NCc1ccc2c(c1)OCO2)c1cccc2c1OCCCO2", "inhibition": "-4.73%"},
      {"compound": "S=C(SCc1ncon1)N1CCSCC1", "inhibition": "-2.3%"},
      {"compound": "COc1ccc(CCN=C(C)c2cc(Cl)cc(Cl)c2O)cc1OC", "inhibition": "0.059%"},
      {"compound": "Cc1nc(C(F)(F)F)ccc1C(=O)NC1CCCc2ccccc21", "note": "(configuration not stated)", "inhibition": "1.46%"},
      {"compound": "O=C(O)CCc1cccnc1", "inhibition": "5.03%"},
      {"compound": "O=C(Nc1ccccc1)O/N=C1/CCCc2occc21", "inhibition": "-1.78%"},
      {"compound": "CCCCc1c(COC)nc(-c2ccc(Cl)cc2)[nH]c1=O", "inhibition": "2.14%"},
      {"compound": "O=C(NCc1cccnc1)c1cnc2ccccc2n1", "inhibition": "3.18%"},
      {"compound": "CC(C)CC(NC(=O)OC(C)(C)C)C(=O)OCc1ccc(CC(=O)O)cc1", "note": "(configuration not stated)", "inhibition": "-2.54%"},
      {"compound": "CCOC(=O)C(NC(=O)Nc1ccccc1)(Nc1ccccc1OC)C(F)(F)F", "note": "(configuration not stated)", "inhibition": "-0.9%"},
      {"compound": "OC(c1ccncc1)c1c[nH]c2ccccc12", "note": "(configuration not stated)", "inhibition": "-0.868%"},
      {"compound": "Cc1cc(NCc2cccnc2)no1", "inhibition": "1.95%"},
      {"compound": "COc1cccc(NC(=S)NNC(=S)NC2CC3CCC2C3)c1", "note": "(configuration not stated)", "inhibition": "5.71%"},
      {"compound": "O=C(O)c1cnc(NCc2ccccc2)s1", "inhibition": "-5.43%"},
      {"compound": "FC(F)(F)C1=CC=NCCN1", "inhibition": "10.1%"},
      {"compound": "CCCCCCCCCCCCCC#CC(O)C(N)CO", "note": "(configuration not stated)", "inhibition": "-4.1%"},
      {"compound": "Clc1ccc(C2=NN(Cc3ccccc3)CC2)s1", "inhibition": "2.04%"},
      {"compound": "CC1=C(C(=O)O)N2C(=O)[C@H](NC(=O)[C@@H](N)c3ccccc3)C2SC1", "note": "(some centres not stated)", "inhibition": "0.953%"},
      {"compound": "O=C(O)c1ccccc1/C=N/Nc1cc(Cl)ccc1Cl", "inhibition": "6.19%"},
      {"compound": "Cn1c(CN2C(=O)CSc3ccc(C(F)(F)F)cc32)nnc1SCC(=O)c1ccccc1", "inhibition": "5.25%"},
      {"compound": "COC(=O)c1ccccc1N(C)C(=O)c1cc(OC)c(OC)c(OC)c1", "inhibition": "0.643%"},
      {"compound": "CCOC(=O)NN(C(=O)OCC)c1c(C)c(C)c(C)c(C)c1C", "inhibition": "-1.33%"},
      {"compound": "N#Cc1c(-c2cccs2)oc(-n2cccc2)c1-c1cc(Br)cs1", "inhibition": "-56.1%"},
      {"compound": "COC(=O)c1cnc(Oc2ccc(N)cc2)cc1C(F)(F)F", "inhibition": "0.526%"},
      {"compound": "O=C(Nc1cc2ccccc2s1)N1CCN(Cc2c(F)cccc2Cl)CC1", "inhibition": "0.279%"},
      {"compound": "O/N=C(\\c1ccccc1)c1ccccn1", "inhibition": "1.61%"},
      {"compound": "O=C1CCN(Cc2ccccc2)C(=O)N1c1ccc2c(c1)CCO2", "inhibition": "5.14%"},
      {"compound": "CSc1nccc(-c2ccc(S(=O)(=O)n3nc(C)c(Br)c3C)s2)n1", "inhibition": "-1.68%"},
      {"compound": "N#CC(C#N)=C/C=C(/Sc1nc2cc(Cl)ccc2s1)c1ccc(Cl)cc1", "inhibition": "3.07%"},
      {"compound": "CCCc1c(C(=O)Nc2ccc(F)cc2)cnn1-c1ccccc1", "inhibition": "3.87%"},
      {"compound": "O=C1Nc2ccccc2C12NNC(=S)NN2", "inhibition": "65.2% (active)"},
      {"compound": "CC(=O)Nc1cccc([N+](=O)[O-])c1", "inhibition": "2.8%"},
      {"compound": "CCCC1NC(=O)NC(C)=C1C(=O)OCC", "note": "(configuration not stated)", "inhibition": "-4.5%"},
      {"compound": "O/N=C/c1ccc(F)c(Cl)c1", "inhibition": "2.78%"},
      {"compound": "COc1ccc(-c2nnc(SCC(O)C(F)(F)F)n2-c2cccc(OC)c2)cc1", "note": "(configuration not stated)", "inhibition": "1.14%"},
      {"compound": "O=S(=O)(CCN1CCC(C(F)(F)F)CC1)c1ccccc1", "inhibition": "5.79%"},
      {"compound": "CC(=O)Nc1ccc(C)cc1N=Cc1ccncc1", "inhibition": "2.67%"},
      {"compound": "Cc1ccc(OC(=O)c2nn(-c3ccccc3)nc2C)c([N+](=O)[O-])n1", "inhibition": "-1.37%"},
      {"compound": "CCOC(=O)/C(C#N)=C/N=C(N/N=C/c1cccs1)SC", "inhibition": "-1.55%"},
      {"compound": "CN(C)/C=C1/C(=O)NN=C1CSc1ccc(Cl)cc1", "inhibition": "4.88%"},
      {"compound": "O=C(CNC(=O)c1ccccc1F)c1ccc(Br)cc1", "inhibition": "-7.48%"},
      {"compound": "N#CC(Cc1ccccc1)Sc1ccccc1", "note": "(configuration not stated)", "inhibition": "3.19%"},
      {"compound": "Cn1c(=O)c(C#N)cn(-c2ccccc2)c1=O", "inhibition": "2.81%"},
      {"compound": "COc1ccc(/C=C(\\NC(=O)c2ccccc2)C(=O)N/N=C/c2ccc3c(c2)OCO3)cc1", "inhibition": "-5.56%"},
      {"compound": "CCOC(=O)CNC(=O)CCc1cc(OC)c(OC)c(OC)c1", "inhibition": "6.62%"},
      {"compound": "O=[N+]([O-])c1ccc(C2CC2(Br)Br)cc1", "note": "(configuration not stated)", "inhibition": "0.49%"},
      {"compound": "Cc1ccc2oc(-c3cccs3)nc2c1", "inhibition": "2.37%"},
      {"compound": "O=S(=O)(NC1Cc2ccccc2C1)c1ccc(-c2csnn2)cc1", "inhibition": "7.03%"},
      {"compound": "O=C(NNC(=O)C1c2ccccc2Oc2ccccc21)c1cccc(F)c1", "inhibition": "0.119%"},
      {"compound": "CC(=O)N1C=CC(c2c[nH]c3ccccc23)C=C1", "inhibition": "-3.18%"},
      {"compound": "NC(=O)c1c(C(F)(F)F)cc(C(F)(F)F)cc1C(F)(F)F", "inhibition": "-0.0338%"},
      {"compound": "O/N=C/c1sccc1Oc1ccccc1", "inhibition": "5.19%"},
      {"compound": "NC(=O)c1ccccc1OCCOc1ccccc1C(N)=O", "inhibition": "-1.29%"},
      {"compound": "CN(NS(=O)(=O)CS(C)(=O)=O)c1ncccc1[N+](=O)[O-]", "inhibition": "5.17%"},
      {"compound": "CCCCC#Cc1cncc(C(=O)NNC(=O)Nc2ccc(Cl)cc2)c1", "inhibition": "2.26%"},
      {"compound": "O=C(Sc1ccccc1)c1ccc(C(F)(F)F)cc1", "inhibition": "-0.43%"},
      {"compound": "O=C(Cc1cccc2ccccc12)NNC(=O)Nc1ccc(Cl)cc1", "inhibition": "-12.8%"},
      {"compound": "O=C(NC(=S)Nc1nc(-c2ccc(Cl)cc2)cs1)C1CC1", "inhibition": "-13.9%"},
      {"compound": "Cc1nc2ccccn2c1C(=O)N/N=C/c1cn(-c2ccccc2)nc1-c1cccs1", "inhibition": "1.07%"},
      {"compound": "CCOC(=O)c1cc(C)nc(Sc2ccccc2NC(=O)Nc2ccc(Cl)cc2)c1C#N", "inhibition": "25.2%"},
      {"compound": "CC(C)(C)C(=O)OCC(N)=S", "inhibition": "-1.98%"},
      {"compound": "CC(C)(C)c1ccc(NC(=O)c2ccco2)c(NC(=O)C(Cl)(Cl)Cl)c1", "inhibition": "2.58%"},
      {"compound": "COc1ccc(-c2ccc(/C=N/NC(=O)CCc3ccc(O)cc3)s2)cc1", "inhibition": "-3.06%"},
      {"compound": "Cc1ccc(/C=c2\\sc3nc4ccccc4n3c2=O)o1", "inhibition": "7.34%"},
      {"compound": "CCCCOC(=O)c1ccc(-c2ccccn2)s1", "inhibition": "5.14%"},
      {"compound": "COC(=O)c1scc(S(=O)(=O)Cc2ccco2)c1N/N=C(\\C#N)S(=O)(=O)C(C)C", "inhibition": "7.89%"},
      {"compound": "COc1cccc(C(=O)c2sc3nsc(SCc4ccc(F)cc4)c3c2N)c1", "inhibition": "-5.96%"},
      {"compound": "CCOC(=O)Cc1csc(NC(NC(=O)OCC)(C(F)(F)F)C(F)(F)F)n1", "inhibition": "4.35%"},
      {"compound": "CSc1ccc(C(F)(F)F)cc1NC(=S)Nc1ccccc1", "inhibition": "0.0132%"},
      {"compound": "OCCNC(=S)Nc1ccccc1-c1ccccc1", "inhibition": "0.487%"},
      {"compound": "N#Cc1cn(C2CCCCC2)c(=O)[nH]c1=O", "inhibition": "6.75%"},
      {"compound": "CSc1nc2c(c(/C=C/c3ccccc3)c1C#N)CCC2", "inhibition": "0.0789%"},
      {"compound": "CSc1nc(N)c2ccccc2n1", "inhibition": "4.47%"},
      {"compound": "CSc1nc(N)n(-c2ccccc2)n1", "inhibition": "2.24%"},
      {"compound": "N#Cc1nccnc1N1CCN(c2ccccc2)CC1", "inhibition": "1.69%"},
      {"compound": "O=C(O)c1onc2ccccc12", "inhibition": "-2.58%"},
      {"compound": "NNC(=O)c1csc(-c2ccc(C(F)(F)F)cn2)n1", "inhibition": "4.74%"},
      {"compound": "CSc1c(C#N)c(N)nc(SCC(=O)c2ccc(OC(F)F)cc2)c1C#N", "inhibition": "-10.3%"}
    ]}
  ]
}
